# Shiga inhibitor – blocks Shiga toxin action in Vero cells; 9.2% of 290,000 active; Vero cells, Shiga toxin protein synthesis inhibition reporter; AID 2315; inhibition, % at 38.7 µM; in the data active means inhibition mostly above about 28%, no sharp cut-off; inactive means mostly below about 43%; further: 0% is about no effect
# Pf growth 96h – inhibits malaria parasite growth, 96 h; 6.9% of 320,000 active; P. falciparum luciferase reporter growth, 96 h; AID 504834; Potency, µM (highest dose often 28.7 µM), without a hit: at the top dose activity change, negative = inhibition, most hits filed as inhibitors; further: potency means the concentration at half of the fitted maximal effect; on the % scale 0 is the no-effect control and ±100 the full control effect
#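 96 h incubation, 37 C, 5% CO2, of luciferase-reporter P. falciparum-infected RBCs (2% hematocrit, 0.05% parasitemia final) with test compounds; endpoint luminescence.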
# Cycloheximide cs – counter-screen hit for Shiga toxin inhibitors, cycloheximide. cell reporter, cycloheximide protein synthesis inhibition counterscreen. 12% of 300,000 active. max response, %; in the data active means max response mostly above about 13%, no sharp cut-off; inactive means mostly below about 14%; further: read at 38.3 µM for the half of the compounds with a filed dose; 0% is about no effect
# Pf growth 48h – P. falciparum growth inhibition at 48 hours (one generation) | P. falciparum luciferase growth in erythrocytes, 48 h | Potency, µM (doses to about 28.7 µM), for inactives: at the highest dose activity change, negative = inhibition, actives largely listed as inhibitors | 5.9% of 310,000 active | AID 504832; further: potency means the concentration at half of the fitted maximal effect; on the % scale 0 is the no-effect control and ±100 the full control effect
#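 Cell-based growth assay: transgenic P. falciparum expressing firefly luciferase, cultured in red cells within RPMI 1640 containing 0.5% w/v Albumax, 24 mM bicarbonate and gentamycin. A drop in luciferase activity indicates inhibition.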
# HCMV antiviral – blocks human cytomegalovirus replication. HFF cells, HCMV-luciferase reporter, 72 h; active compounds read low. activity change, negative = inhibition, % at 57.5 µM. 4.5% of 410,000 active. AID 1259415; in the data active means activity change below about -60%; inconclusive means no clear call, values can overlap the other calls; inactive means above about -39%; further: on the % scale 0 is the no-effect control and ±100 the full control effect
#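 Two-dose cell screen: HFF monolayers treated with compounds and infected with luciferase-expressing HCMV at 1 PFU/cell, 72 h at 37C, then lysed for luciferase measurement.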
# * marks the source's active call; other numbers are inactive results; ? = inconclusive; . = not tested or not shown; + = active, no number; ! = not confirmed by another sample; [ ] = remark or other dose. An excerpt weighted towards active compounds, which were near 20% of everything screened. Unless noted, the call rests on the fitted dose curve; in most records, active means well fitted inhibition curve with a large enough effect; inconclusive means small, poorly fitted or top-dose-only effect, or another doubt; inactive means no such curve, though single readings can be large or run the other way.
SMILES,Shiga inhibitor,Pf growth 96h,Cycloheximide cs,Pf growth 48h,HCMV antiviral
CN(CCC#N)Cc1cc(=O)oc2ccc3ccccc3c12,-4.8,?,-4.3,-13.2%,-62.2*
Cc1nn(Cc2ccccc2)c2sc(C(=O)N3CCN(Cc4ccc5c(c4)OCO5)CC3)cc12,-6.1,?,-2.2,10.4µM*,-12.4
CCSc1ccc2nnc(-c3cccc(F)c3)n2n1,-28.2,30.4%,-2.8,11.4%,-64.3*
C#CCN1C(=O)S/C(=C/C=C/c2ccc(N(C)C)cc2)C1=O,115.6*,?,47.1*,157.8%,25.5
CCNC(=O)C1CC(=O)N(Cc2ccc(F)cc2)C(=Nc2ccc(OC)cc2)S1 (centres undefined),-13.9,?,-1.6,7.38µM*,-24.7
CCC(C)Sc1ccc(-c2nc3cc(C)ccn3c2NC2CCCCC2)cc1 (centres undefined),.,.,.,.,-102.5*!
O=C1/C(=C/c2ccccn2)SC(=S)N1c1cccc(O)c1,38.0*,0.4%,36.4*,7.3%,?
CCCc1nn2c(=O)cc(COC(=O)c3cccc(NC(=O)COc4ccc(F)cc4)c3)nc2s1,.,.,.,.,-3.8
NC(=O)c1ccc(NCc2ccco2)c([N+](=O)[O-])c1,15.1,21.3%,17.0*,?,-9.0
CNC(=O)c1c(NC(=O)c2ccc(S(=O)(=O)N3CCCC(C)C3)cc2)sc2c1CCC2 (centres undefined),.,.,.,.,-13.6
NC(=O)C1CN(S(=O)(=O)c2ccc(Cl)cc2F)c2ccccc2O1 (centres undefined),-15.8,3.3%,-5.8,-20.5%,7.9
O=C(O)CCc1ccc(-c2ccc(Br)cc2)n1-c1cccc(O)c1,86.8*,8.8%,32.3*,58.2%,?
Cc1cccc(OCCNc2cc(N3CCN(C)CC3)ccc2[N+](=O)[O-])c1,-14.0,5.5%,-2.6,0.6%,2.0
COc1cccc(NC(=O)N2C3CCCC2CC(NC(=O)C2CC2)C3)c1 (centres undefined),-11.6,1.47µM*,6.7,-21.4%,14.3
O=C(NCc1ccc2[nH]c3c(c2c1)CCCC3)c1ccc(S(=O)(=O)N2CCOCC2)cc1,-10.7,?,-1.7,?,-4.3
CC(C)(C)NCc1ccc(OCc2cccs2)cc1,18.4,0.0%,2.5,-10.3%,15.3
O=C(NCCN1CCCCCC1)C1CCCN1S(=O)(=O)c1cccc2nsnc12 (centres undefined),15.2,?,1.6,1.65µM*,-1.9
CCCC1(C(=O)OCC)NC(c2ccc(N(C)C)cc2)C2C(=O)N(c3ccc(OCC)cc3)C(=O)C21 (centres undefined),-14.2,?,-5.4,11.7µM*,-21.1
COc1ccc(CCNC(=O)c2ccc(CN3CCC(Cc4ccccc4)CC3)cc2)cc1,-3.1,?,6.5,?,-31.1
COc1ccc(-c2noc(C3CCCN(C(=O)Nc4ccccc4)C3)n2)cc1 (centres undefined),-13.4,3.3%,-3.8,2.6%,-22.4
Cc1ccc(C(=O)Oc2ccc(-c3nnco3)cc2)o1,.,?,.,53.0%,-16.5
O=C(c1ccccc1)c1coc2c1C(=O)c1ccccc1C2=O,94.3*,-16.2%,32.8*,?,72.2
[O-][n+]1onc2c3cc(-c4ccccc4)nnc3ccc21,-0.8,10.6%,5.0,38.1%,-99.0*
N#Cc1ccccc1CSc1nnc2ccc3ccccc3n12,.,.,.,.,3.6
CC12CN3CC(C)(CN(C1)C3c1ccc([N+](=O)[O-])o1)C2=O (centres undefined),-4.2,26.6%,-0.9,14.0%,-36.6
SMILES,Shiga inhibitor,Pf growth 96h,Cycloheximide cs,Pf growth 48h,HCMV antiviral
Cc1ccc(Cl)cc1NC(=O)NCc1cccn1Cc1ccc(F)cc1,.,.,.,.,-26.3
Nn1c(SCC(=O)Nc2ccc3c(c2)OCO3)nnc1-c1ccccc1,27.4,39.8%,21.5*,.,-3.9
N#Cc1ccc(NC(=O)c2cc(-c3cccc(Cl)c3)on2)cc1,.,.,.,.,4.8
O=C1C2C(C(=O)N1/N=C/c1cc(Br)cc([N+](=O)[O-])c1O)C1C=CC2C12CC2 (centres undefined),-6.6,11.7µM*,2.1,?,-4.3
O=C(NCc1ccco1)c1cnn2c(C(F)(F)F)cc(-c3cccs3)nc12,-6.4,9.28µM*,2.0,?,79.1
O=c1c2cc(NC(=S)N3CCCCCC3)ccc2nc2n1CCCCC2,-5.2,-7.7%,-1.9,-19.4%,?
Cc1cccc(OCCN2CSC(=S)N(C)C2)c1,-13.1,.,-2.8,-0.8%,-1.9
O=C(Nc1cc(-c2ccc(F)c(F)c2)no1)c1ccccc1F,.,.,.,.,14.9
CCOC(=O)C1=CCN(S(=O)(=O)c2ccccc2F)C1c1cccc(F)c1 (centres undefined),.,.,.,.,-20.4
CC(C)NC(=O)C1C(c2ccccc2)=Nc2ccccc2N1C(=O)c1cc(Cl)cc(Cl)c1 (centres undefined),.,.,.,.,-23.8
C/C(=N\NC(=O)c1cccs1)c1ccncc1,107.1*,-1.9%,35.9*,1.5%[0.00184 µM],112.3
Cc1ccsc1/C=N/NC(=O)c1nnn(-c2nonc2N)c1C,19.8,?,11.6*,24.3%,-4.6
CCc1cc2c(SCC(=O)N3CCN(C(=O)c4cccs4)CC3)ncnc2s1,.,.,.,.,8.7
Cc1ccc(C(=O)NNC2=NC(C)(C)Cc3ccccc32)cc1,-3.5,-1.7%,1.0,-2.0%,-38.3
CC(C)(C)c1ccc(N/N=C(\C#N)S(=O)(=O)C(C)(C)C)cc1,13.3,-19.2%,9.2,?,?
CSc1ccc(-c2nc(CN(C)C3CCOC3)c(C)o2)cc1 (centres undefined),42.2*,?,31.2*,99.9%,26.4
CCCCNC(=S)NNC(=O)c1ccoc1C,50.0,76.8%,19.0*,14.3%,20.9
CCOC(=O)c1sc(NC(=O)c2cc(-c3ccc(C)cc3)nc3ccccc23)c(C#N)c1C,-15.1,13.8%,1.4,?,-102.8*
N#Cc1c(-c2ccc(Cl)cc2)[nH]c2ccccc12,.,.,.,.,-38.1
COc1ccc(-c2nnc(-c3ccc(Br)o3)o2)cc1OC,35.1,?,10.8*,21.4%,-107.1*
COc1ccc(N2C(=O)c3ccccc3NC2(C)C)cc1,73.4*,?,14.9,219.1%,-15.3
CCC(C)N(CCNC(=O)c1ccc2c(c1)NC(=O)c1ccccc1S2)C1CCCCC1 (centres undefined),-3.3,?,-4.1,1.85µM*,0.0
O=[N+]([O-])c1ccccc1-c1onc(-c2ccccc2Br)c1Br,.,.,.,.,10.7
O=C(O)C(Cc1ccccc1)Nc1ccc([N+](=O)[O-])cc1[N+](=O)[O-] (centres undefined),32.4,6.57µM*,20.3*,?,?
CC(=O)N1CCN(c2ccc(NC(=O)c3ccco3)cc2Cl)CC1,42.5*,?,16.8*,37.7%,46.8
COC(=O)c1ccc2c(c1)c(C#Cc1ccccc1)c(-c1ccccc1)n2C,+,.,59.9*,.,13.6

# High-throughput results: PubChem, National Center for Advancing Translational Sciences (NCATS)
